# Assay results as given in the supplement of paper PMC11732987, “Enantioselective OTUD7B fragment discovery through chemoproteomics screening and high-throughput optimisation” (Communications Chemistry, 2025).
# Values without a mark were called inactive.
# Compound: ClCC(=O)N1CCC(CC#N)C1
# Assay: log2 ratio of Biotin-Ahx-Ub-VS probe labelling (compound/DMSO); higher = less target engagement, active = hit call of the paper (q ≤ 0.05, log2 ratio ≤ -1)
# Conditions: compound concentration: 50uM; treatment time: 3 h
# Description: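 Round 2 competitive ABPP in HEK293T lysate. Purified HTC-D2B compounds were tested at 50 and 200 µM for 3 h, followed by Biotin-Ahx-Ub-VS enrichment and diaPASEF LC-MS/MS. Values are the average log2 ratio (compound/DMSO) from an unpaired t-test (n=3 treated, n=26 DMSO).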
# UniProt Q5VVQ6, sequence (Q5VVQ6 whole entry): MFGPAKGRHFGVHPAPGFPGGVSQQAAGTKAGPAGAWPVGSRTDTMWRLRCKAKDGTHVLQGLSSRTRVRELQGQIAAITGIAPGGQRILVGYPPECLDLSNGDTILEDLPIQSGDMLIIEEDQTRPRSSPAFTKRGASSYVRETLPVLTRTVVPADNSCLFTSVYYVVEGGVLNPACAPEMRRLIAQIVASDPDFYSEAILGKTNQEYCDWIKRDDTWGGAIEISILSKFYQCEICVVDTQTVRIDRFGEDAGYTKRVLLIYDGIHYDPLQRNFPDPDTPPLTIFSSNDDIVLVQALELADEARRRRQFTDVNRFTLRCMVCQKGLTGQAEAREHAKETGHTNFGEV
# UniProt O00487, sequence (O00487 whole entry): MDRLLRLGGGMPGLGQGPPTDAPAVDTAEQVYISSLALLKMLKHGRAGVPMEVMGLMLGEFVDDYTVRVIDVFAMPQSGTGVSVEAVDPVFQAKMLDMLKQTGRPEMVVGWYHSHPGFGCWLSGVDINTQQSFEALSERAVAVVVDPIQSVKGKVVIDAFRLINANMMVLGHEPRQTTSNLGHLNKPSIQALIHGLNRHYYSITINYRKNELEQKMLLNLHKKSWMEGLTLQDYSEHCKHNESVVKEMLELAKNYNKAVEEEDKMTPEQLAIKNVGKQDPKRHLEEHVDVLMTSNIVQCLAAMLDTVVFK
# UniProt P51784, sequence (P51784 whole entry): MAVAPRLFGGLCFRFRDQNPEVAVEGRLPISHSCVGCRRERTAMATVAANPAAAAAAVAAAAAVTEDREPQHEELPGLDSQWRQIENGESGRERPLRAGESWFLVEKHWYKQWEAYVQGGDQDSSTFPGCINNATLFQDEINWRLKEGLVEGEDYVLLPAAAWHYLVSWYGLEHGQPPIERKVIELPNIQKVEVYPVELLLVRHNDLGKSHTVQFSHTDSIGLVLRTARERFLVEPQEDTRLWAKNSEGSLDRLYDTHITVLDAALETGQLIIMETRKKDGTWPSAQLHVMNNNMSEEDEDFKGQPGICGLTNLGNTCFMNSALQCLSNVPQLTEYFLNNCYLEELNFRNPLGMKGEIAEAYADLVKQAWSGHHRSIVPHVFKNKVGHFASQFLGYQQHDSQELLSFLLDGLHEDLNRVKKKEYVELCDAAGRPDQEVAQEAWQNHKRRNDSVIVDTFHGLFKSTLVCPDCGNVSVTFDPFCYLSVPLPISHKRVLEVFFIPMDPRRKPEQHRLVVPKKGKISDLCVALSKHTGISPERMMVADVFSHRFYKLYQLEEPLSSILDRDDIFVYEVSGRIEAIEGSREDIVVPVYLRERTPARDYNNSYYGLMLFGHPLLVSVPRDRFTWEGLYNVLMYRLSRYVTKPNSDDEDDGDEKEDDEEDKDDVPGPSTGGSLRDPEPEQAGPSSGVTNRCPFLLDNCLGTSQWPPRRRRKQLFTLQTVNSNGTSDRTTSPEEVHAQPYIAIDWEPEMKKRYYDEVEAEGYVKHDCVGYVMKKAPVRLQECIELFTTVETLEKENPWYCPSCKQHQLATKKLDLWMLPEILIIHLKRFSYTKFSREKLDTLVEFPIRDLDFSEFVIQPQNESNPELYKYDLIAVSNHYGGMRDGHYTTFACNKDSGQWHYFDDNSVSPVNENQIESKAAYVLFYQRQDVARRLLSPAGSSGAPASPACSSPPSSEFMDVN
# UniProt Q6GQQ9, sequence (Q6GQQ9 whole entry): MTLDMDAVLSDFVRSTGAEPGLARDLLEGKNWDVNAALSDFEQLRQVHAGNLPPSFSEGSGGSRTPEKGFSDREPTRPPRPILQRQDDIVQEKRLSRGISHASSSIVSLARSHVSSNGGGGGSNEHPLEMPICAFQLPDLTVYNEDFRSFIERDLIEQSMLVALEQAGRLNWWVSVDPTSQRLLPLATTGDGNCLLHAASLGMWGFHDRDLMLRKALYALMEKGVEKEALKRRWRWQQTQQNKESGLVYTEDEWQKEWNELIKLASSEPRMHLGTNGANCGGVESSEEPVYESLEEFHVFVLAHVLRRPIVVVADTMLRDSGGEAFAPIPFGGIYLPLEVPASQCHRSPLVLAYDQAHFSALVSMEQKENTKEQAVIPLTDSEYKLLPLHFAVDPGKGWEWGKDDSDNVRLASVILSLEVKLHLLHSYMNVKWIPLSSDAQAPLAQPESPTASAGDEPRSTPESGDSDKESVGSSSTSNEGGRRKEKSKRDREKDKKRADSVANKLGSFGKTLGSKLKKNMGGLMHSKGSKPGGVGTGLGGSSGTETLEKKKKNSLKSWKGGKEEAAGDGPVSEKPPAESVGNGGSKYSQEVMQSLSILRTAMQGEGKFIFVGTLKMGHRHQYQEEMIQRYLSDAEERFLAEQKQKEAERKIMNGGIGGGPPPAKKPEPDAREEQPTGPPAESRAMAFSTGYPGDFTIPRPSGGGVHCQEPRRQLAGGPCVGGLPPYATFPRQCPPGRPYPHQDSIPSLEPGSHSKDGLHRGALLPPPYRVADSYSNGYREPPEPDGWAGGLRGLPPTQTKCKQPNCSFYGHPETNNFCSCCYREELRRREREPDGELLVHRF
# UniProt Q9P2H5, sequence (Q9P2H5 whole entry): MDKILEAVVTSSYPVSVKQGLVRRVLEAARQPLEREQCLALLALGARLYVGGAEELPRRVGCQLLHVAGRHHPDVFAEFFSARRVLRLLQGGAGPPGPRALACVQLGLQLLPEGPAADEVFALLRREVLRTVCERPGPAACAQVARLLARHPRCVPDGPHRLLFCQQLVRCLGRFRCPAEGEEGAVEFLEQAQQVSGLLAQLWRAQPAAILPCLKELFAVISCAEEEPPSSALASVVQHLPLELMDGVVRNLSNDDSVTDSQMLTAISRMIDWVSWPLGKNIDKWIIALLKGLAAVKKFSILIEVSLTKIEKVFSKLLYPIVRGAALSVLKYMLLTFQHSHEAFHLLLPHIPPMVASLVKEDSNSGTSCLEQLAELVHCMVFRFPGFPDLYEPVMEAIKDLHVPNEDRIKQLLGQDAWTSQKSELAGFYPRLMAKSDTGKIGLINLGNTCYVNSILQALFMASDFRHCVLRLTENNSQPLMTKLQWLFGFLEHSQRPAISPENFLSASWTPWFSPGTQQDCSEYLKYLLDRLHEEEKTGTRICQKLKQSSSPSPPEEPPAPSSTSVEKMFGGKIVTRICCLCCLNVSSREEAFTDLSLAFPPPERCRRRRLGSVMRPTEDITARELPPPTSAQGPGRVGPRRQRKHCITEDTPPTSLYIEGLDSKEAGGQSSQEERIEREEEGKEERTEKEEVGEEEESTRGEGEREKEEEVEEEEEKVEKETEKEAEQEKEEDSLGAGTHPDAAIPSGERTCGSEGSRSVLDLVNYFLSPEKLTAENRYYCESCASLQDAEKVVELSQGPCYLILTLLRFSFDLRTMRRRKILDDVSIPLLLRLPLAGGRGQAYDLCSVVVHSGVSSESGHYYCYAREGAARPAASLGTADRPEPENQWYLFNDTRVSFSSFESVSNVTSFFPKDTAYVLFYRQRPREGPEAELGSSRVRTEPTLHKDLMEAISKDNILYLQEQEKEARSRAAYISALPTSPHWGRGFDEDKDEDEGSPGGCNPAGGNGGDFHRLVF
# UniProt Q8N6M0, sequence (Q8N6M0 whole entry): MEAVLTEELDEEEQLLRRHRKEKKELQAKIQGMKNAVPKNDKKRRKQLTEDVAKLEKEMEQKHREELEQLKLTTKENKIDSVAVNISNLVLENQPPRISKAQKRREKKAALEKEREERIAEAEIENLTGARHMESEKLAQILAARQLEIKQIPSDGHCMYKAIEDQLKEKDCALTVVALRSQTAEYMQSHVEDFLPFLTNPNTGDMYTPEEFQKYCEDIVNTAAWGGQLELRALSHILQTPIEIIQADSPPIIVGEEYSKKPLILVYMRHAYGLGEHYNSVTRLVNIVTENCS
# UniProt Q92905, sequence (Q92905 whole entry, looked up): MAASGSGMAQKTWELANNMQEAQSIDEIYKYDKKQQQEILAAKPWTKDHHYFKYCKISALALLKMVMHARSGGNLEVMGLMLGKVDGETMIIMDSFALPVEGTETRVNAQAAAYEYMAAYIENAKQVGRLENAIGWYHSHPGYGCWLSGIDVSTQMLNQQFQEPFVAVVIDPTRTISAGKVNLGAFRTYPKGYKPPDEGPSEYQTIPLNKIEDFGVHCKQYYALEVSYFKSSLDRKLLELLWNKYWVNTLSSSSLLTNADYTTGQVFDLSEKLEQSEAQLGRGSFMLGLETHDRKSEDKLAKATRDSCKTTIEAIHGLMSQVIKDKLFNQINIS
# UniProt Q92560, sequence (Q92560 whole entry): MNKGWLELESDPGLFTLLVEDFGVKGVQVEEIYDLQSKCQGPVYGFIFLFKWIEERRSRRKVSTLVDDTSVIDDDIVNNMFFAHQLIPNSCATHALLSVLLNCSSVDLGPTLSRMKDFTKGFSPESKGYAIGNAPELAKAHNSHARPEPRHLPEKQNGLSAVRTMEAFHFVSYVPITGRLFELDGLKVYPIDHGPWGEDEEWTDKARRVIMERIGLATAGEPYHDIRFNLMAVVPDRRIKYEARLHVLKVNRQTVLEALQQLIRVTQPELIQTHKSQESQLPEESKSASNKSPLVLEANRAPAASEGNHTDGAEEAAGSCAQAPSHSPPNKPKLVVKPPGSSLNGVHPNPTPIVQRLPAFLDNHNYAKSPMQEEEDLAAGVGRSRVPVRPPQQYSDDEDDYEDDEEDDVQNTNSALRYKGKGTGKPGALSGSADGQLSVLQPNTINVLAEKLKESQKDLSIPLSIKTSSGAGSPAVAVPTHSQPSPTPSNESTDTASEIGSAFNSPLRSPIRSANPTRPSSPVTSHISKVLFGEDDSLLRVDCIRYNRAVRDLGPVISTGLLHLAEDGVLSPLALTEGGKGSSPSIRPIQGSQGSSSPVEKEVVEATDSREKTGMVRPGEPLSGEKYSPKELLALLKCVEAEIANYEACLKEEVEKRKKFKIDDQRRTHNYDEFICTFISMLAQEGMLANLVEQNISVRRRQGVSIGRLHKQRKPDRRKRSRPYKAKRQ
row,Target,log2 ratio of Biotin-Ahx-Ub-VS probe labelling
1,USP54 (UniProt Q70EL1),-0.068
2,USP15 (UniProt Q9Y4E8),-0.281
3,USP39 (UniProt Q53GS9),-0.0848
4,USP8 (UniProt P40818),-0.261
5,UniProt Q9P2H5,-0.115
6,COPS5 (UniProt Q92905),-0.111
7,UniProt P51784,-0.0555
8,USP36 (UniProt Q9P275),-0.193
9,ATXN3 (UniProt P54252),-0.387
10,YOD1 (UniProt Q5VVQ6),-0.225
11,USP48 (UniProt Q86UV5),-0.0601
12,USP19 (UniProt O94966),-0.285
13,OTUD6B (UniProt Q8N6M0),-0.197
14,BAP1 (UniProt Q92560),-0.376
15,FAM105A (UniProt Q9NUU6),-0.103
16,UniProt O00487,-0.033
17,USP38 (UniProt Q8NB14),0.00826
18,ALG13 (UniProt Q9NP73),0.259
19,USP34 (UniProt Q70CQ2),0.721
20,OTUD7B (UniProt Q6GQQ9),-0.339

# Same assay, conditions: compound concentration: 200uM; treatment time: 3 h
row,Target,log2 ratio of Biotin-Ahx-Ub-VS probe labelling
1,USP54 (UniProt Q70EL1),-0.954
2,USP15 (UniProt Q9Y4E8),-0.268
3,USP39 (UniProt Q53GS9),0.0939
4,USP8 (UniProt P40818),-0.168
5,UniProt Q9P2H5,0.00502
6,COPS5 (UniProt Q92905),-0.11
7,UniProt P51784,-0.0925
8,USP36 (UniProt Q9P275),0.0225
9,ATXN3 (UniProt P54252),-0.524
10,YOD1 (UniProt Q5VVQ6),0.00802
11,USP48 (UniProt Q86UV5),-0.185
12,USP19 (UniProt O94966),-0.557
13,OTUD6B (UniProt Q8N6M0),-0.265
14,BAP1 (UniProt Q92560),-0.502
15,FAM105A (UniProt Q9NUU6),0.0672
16,UniProt O00487,-0.198
17,USP38 (UniProt Q8NB14),-0.302
18,ALG13 (UniProt Q9NP73),0.307
19,USP34 (UniProt Q70CQ2),-0.382
20,OTUD7B (UniProt Q6GQQ9),-0.552
